Insulin prom inh = TRM-6 insulin promoter activity inhibition. TRM-6 cells (human fetal islet line), insulin promoter-eGFP reporter, imaging; reporter expression induced with tamoxifen. inhibition, % at 2 µM. actives 0.9% (n = 130,000);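 active means inhibition above the mean plus 3 SD, with well images judged a real hit on visual review, cut at about 60% in these data, passing the limit was not always enough; inconclusive means inhibition over the cutoff but images rejected on review; inactive means inhibition not above the cutoff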
Autophagy HCS = alters autophagy in cells; actives 0.98% (n = 190,000); calls only at 10 µM (by protocol); AID 463193; MEF GFP-LC3 puncta imaging; test concentration mostly 10 µM;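 active means percentage of spot-positive cells more than 3 SD above its plate mean, without a fluorescence outlier flag or 80% toxicity; inconclusive means no clear call, values can overlap the other calls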
PTEN del growth = growth suppressors of cells with PTEN tumor suppressor deletion | viability, % at 10 µM | AID 827 | HCT116 PTEN-null viability, CellTiter-Glo, 60 h; active compounds read low | actives 1.2% (n = 140,000);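 active means viability at or below a set limit, 4 SD under the median of all tested compounds, cut at about 3.7% in these data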;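 further: PTEN knockout HCT116 line with beta catenin targeted HCT116 as companion control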
L major viab = Leishmania major promastigote growth inhibition; Leishmania major promastigotes, resazurin fluorescence viability; inhibition, % at 10 µM; actives 9% (n = 200,000); AID 1063; in the data active means inhibition above about 50%;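 further: promastigotes grown with compound for 44 hours at 28 °C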
bCat KO growth = beta-catenin-lacking colon tumor cell growth suppression. HCT116 beta-catenin knockout viability, CellTiter-Glo, 60 h; active compounds read low. viability, % at 10 µM. actives 1.5% (n = 140,000);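 active means viability at or under a set limit, the compound median less 4 SD, cut at about 6% in these data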
Insulin prom up = MIN6 insulin promoter up-regulation; MIN6 insulin promoter-GFP reporter, high-content imaging; active compounds read high; z-score at 5 µM; actives 0.3% (n = 190,000); AID 1625;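 active means z-score above 3 at 5 µM with at least 500 cells counted in the well; inconclusive means wells under 500 cells, flagged as cytotoxic or low count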
Lmaj promast 1uM = inhibitors of Leishmania major promastigote growth, repeat at 1 uM; shares compounds with L major viab; L. major promastigote growth, resazurin fluorescence, 48 h; inhibition, % at 1 µM; actives 13% (n = 1,100); AID 1258;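 active means inhibition above about 50% in both repeat tests, limit read from the data; inconclusive means one repeat under the set limit, the other over it; inactive means both repeats under the set limit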
Hits are given with their value; – = inactive; ? = inconclusive; · = no result shown; + = active, no number. A selection: hits, their analogues and other compounds. The true share with any hit is near 9.6%.

SMILES	Insulin prom inh	Autophagy HCS	PTEN del growth	L major viab	bCat KO growth	Insulin prom up	Lmaj promast 1uM
Cc1ccc(/C=N/NC(=O)CSc2nc3ccccc3c(=O)n2-c2ccccc2C)s1	–	–	–	–	–	–	·
CCN(CC)c1ccc(-c2nn3c(-c4n[nH]c5c4CCC5)nnc3s2)cc1	·	–	–	62	–	–	–
O=C(C1=C[C@H](c2ccc(Br)cc2)C[C@H](OCCCCO)O1)N1CCN(Cc2ccc3c(c2)OCO3)CC1	·	–	·	84	·	–	–
COC(=O)Cc1c[nH]c2cccc(OCC(O)CN(Cc3ccccc3)C(C)C)c12 (configuration not stated)	–	–	–	98	–	·	–
COc1ccc(C=O)cc1OS(=O)(=O)c1ccc(NC(C)=O)cc1	–	–	–	–	–	–	·
COc1cccc(C(=O)c2c[nH]c(C(=O)NCCCN(C)C)c2)c1	–	–	·	–	·	–	·
CCOC(=O)c1c(CSC(=N)N)n(-c2ccc(C)cc2)c2cc(Br)c(OC(C)=O)cc12	–	–	–	53	–	·	–
COC(=O)c1sc(NC(=O)C2c3ccccc3Oc3ccccc32)c(C(=O)OC)c1C	·	–	–	–	–	–	·
CCCCN(C)C(=O)c1coc(=O)c2ccccc12	?	–	–	–	–	–	·
Cc1ccc(C2=CSC3=NNC4(CCCCC4)NN23)cc1	–	–	·	55	·	–	–
CC1=CC(C)C2(COC(c3ccc[n+](C)c3)OC2)C(C)C1 (configuration not stated)	·	–	·	100	·	–	–
C=CCOC(=O)C(=O)/C=C/c1coc2ccccc2c1=O	·	–	·	–	·	–	·
O=C(/C=C/c1ccccc1[N+](=O)[O-])c1ccccc1Br	–	–	·	100	·	–	–
CCC(C)(c1nnnn1-c1c(C)cccc1C)N(N=O)c1ccccc1Cl (configuration not stated)	·	–	–	100	–	–	95
CCSC1=NCCN1C(=O)C(C)(C)Oc1ccc(Cl)cc1	·	–	·	65	·	–	–
O=C(O)CCC(=O)/C=C/c1ccccc1	·	–	·	–	·	–	·
COC(=O)c1cc(C(=O)NC(C)(C)CC(C)(C)C)cc([N+](=O)[O-])c1	–	–	·	–	·	·	·
Cc1ccc(N/N=C/c2c(O)cc(C)oc2=O)cc1	–	–	–	87	–	–	–
C=CCS(=O)(=O)c1nc2ccccc2s1	–	–	–	101	–	–	–
CCOC(=O)c1ccc(N2C(=O)c3n[nH]c(C)c3C2c2ccco2)cc1 (configuration not stated)	–	–	–	–	–	–	·
O=[N+]([O-])c1ccc(NNC(=S)Nc2ccc(F)cc2)cc1	–	–	–	101	–	·	79
CCOc1ccccc1NC(=O)c1c(NC(=O)CNCc2ccco2)sc2c1CCC2	·	·	·	·	·	–	·
COC(=O)c1cc2ccsc2n1Cc1nc(-c2ccc(OC)cc2)oc1C	–	–	–	100	–	–	93
Cc1ccc(COc2coc(CO)cc2=O)cc1	–	–	–	–	–	–	·
Cc1cc(C)c2cc(CN(Cc3ccc4c(c3)OCO4)Cc3nnnn3Cc3ccco3)c(=O)[nH]c2c1	–	–	–	–	–	–	·
SMILES	Insulin prom inh	Autophagy HCS	PTEN del growth	L major viab	bCat KO growth	Insulin prom up	Lmaj promast 1uM
COc1ccc(CN2CCC(CNC(=O)NC3CCCCC3)CC2)cc1	·	–	–	90	–	–	–
O=C(NCc1ccccc1)c1cnsn1	–	–	–	–	–	·	·
CC(C)CNC(=S)NC(=O)c1ccccc1Cl	–	–	–	–	–	·	·
Cc1ccc(OCCn2c(NC(=O)c3ccco3)nc3ccccc32)cc1	·	–	–	–	–	–	·
Cc1ccsc1C=Nc1c(C)n(C)n(-c2ccccc2)c1=O	–	–	–	–	–	–	·
CC(=O)Nc1ccc(C2=NN(c3ccccc3)C(c3cccs3)C2)cc1 (configuration not stated)	·	–	·	66	·	–	–
COc1ccc(S(=O)(=O)N2CCCC2C(=O)Nc2ccc(C)cc2)cc1 (configuration not stated)	–	–	–	–	–	–	·
CC(=O)Nc1ccc(S(=O)(=O)NCCSCc2ccccc2Cl)cc1	–	–	–	68	–	–	–
O=C1C(=O)N(CCN2CCOCC2)C(c2ccccn2)/C1=C(/O)c1ccc(F)cc1 (configuration not stated)	–	–	–	–	–	–	·
CC(=O)NS(=O)(=O)c1ccc(NC(=O)c2cc(-c3ccc(C)cc3)nc3ccccc23)cc1	·	–	–	–	–	–	·
O=C(c1sc2ccccc2c1Cl)N(Cc1ccccc1Cl)C1CCS(=O)(=O)C1 (configuration not stated)	–	–	–	100	–	–	–
OCCC1CN(Cc2cccc(C(F)(F)F)c2)CCN1Cc1ccccc1 (configuration not stated)	·	–	·	80	·	–	?
CCc1ccc(-c2cc(C(=O)N/N=C/c3c[nH]c4ccccc34)[nH]n2)cc1	·	–	·	–	·	–	·
CCC(C)(C)C1CCC(=NNC(=S)Nc2cccnc2)CC1 (configuration not stated)	·	–	·	–	·	–	·
COc1ccc(CN2C(=O)NC3(CCCC3)C2=O)cc1F	–	–	·	–	·	–	·
Cc1ccc(S(=O)(=O)c2c(C)nn(-c3ccccc3)c2OC(=O)c2ccc(Br)o2)cc1	–	–	–	53	–	–	–
CN1CCC(OC(=O)c2ccccc2Cl)CC1	·	–	·	76	·	–	–
NC(=S)c1cc2cc(Br)ccc2oc1=O	–	–	·	–	·	·	·
O=C(Cc1cc(=O)[nH][nH]1)N/N=C/C(Cl)=C/c1ccccc1	–	–	–	–	–	–	·
COc1cc(/C=C2\C(=O)ON=C2c2ccccc2)cc(Cl)c1O	·	–	·	50	·	–	–
O=[N+]([O-])c1ccc(-c2nc(-c3cccs3)c(-c3cccs3)[nH]2)cc1	–	+	–	92	–	·	55
O=[N+]([O-])c1cccc(-c2nc(-c3ccccc3)c(-c3cccs3)[nH]2)c1	–	–	–	–	–	–	·
O=C(CSc1nc2ccccc2[nH]1)N1CCN(c2ccc(F)cc2)CC1	–	–	–	58	–	–	–
CCOc1ccc(Cn2c3ccc(OC)cc3c3nc4ccccc4nc32)cc1	–	+	–	54	–	–	–
O=[N+]([O-])c1cc([N+](=O)[O-])c2n[nH]c(-c3ccccc3)c2c1	–	–	·	98	·	–	53
Cc1ccccc1-n1c(SCC(=O)N/N=C/c2c(C)nn(-c3ccccc3)c2C)nc2ccccc2c1=O	–	–	–	–	–	–	·
Cc1ccsc1/C=N/NC(=O)c1cccs1	·	–	–	–	–	–	·
c1cc2c(cc1C1CCCCC1)c1c3n2CCN=C3CCC1	–	–	–	101	2.1	·	–
O=C(c1cc(-c2ccncc2)nc2ccc(Br)cc12)N1CCN(Cc2ccc3c(c2)OCO3)CC1	·	–	·	–	·	–	·
CCOC(=O)c1ccc(NC(=O)Nc2ccn(C)n2)cc1	–	–	–	–	–	–	·
